# Shiga toxin inh: inhibitors of Shiga toxin in Vero cells; inhibition, % at 38.7 µM; 290,000 compounds, 9.2% hits; Vero cells, Shiga toxin protein synthesis inhibition reporter; in the data active means inhibition mostly above about 28%, no sharp cut-off; inactive means mostly below about 43%
# LmPK inhibitor: inhibitors of Leishmania mexicana pyruvate kinase; Q27686; 290,000 compounds, 0.37% hits; AID 1721; Potency, µM (doses to about 57.5 µM), usual class: inhibitors; purified LmPK, Kinase-Glo ATP luminescence, 1 h
# Target sequence (Q27686 whole entry, looked up): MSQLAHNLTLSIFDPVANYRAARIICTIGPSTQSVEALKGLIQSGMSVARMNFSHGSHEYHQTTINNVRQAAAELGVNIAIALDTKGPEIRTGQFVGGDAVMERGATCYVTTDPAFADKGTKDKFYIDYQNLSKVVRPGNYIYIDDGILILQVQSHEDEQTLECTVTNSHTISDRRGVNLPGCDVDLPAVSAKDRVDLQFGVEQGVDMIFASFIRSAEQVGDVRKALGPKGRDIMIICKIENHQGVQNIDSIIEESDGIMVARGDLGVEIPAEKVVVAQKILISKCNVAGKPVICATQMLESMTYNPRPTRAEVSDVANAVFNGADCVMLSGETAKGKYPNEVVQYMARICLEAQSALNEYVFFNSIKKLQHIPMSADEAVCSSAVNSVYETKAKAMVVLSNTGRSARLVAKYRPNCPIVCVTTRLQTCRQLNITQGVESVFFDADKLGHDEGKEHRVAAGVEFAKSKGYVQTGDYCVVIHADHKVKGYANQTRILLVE
#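 Purified LmPK (0.1 nM) with 0.5 mM PEP and 0.1 mM ADP in imidazole buffer pH 7.2 with MgCl2/KCl, 1 h at room temperature. ATP formed was read by luciferase luminescence and normalized to no-enzyme and uninhibited controls.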
# CHX counter: counter-screen for Shiga toxin inhibitors: cycloheximide protein synthesis inhibition; cell reporter, cycloheximide protein synthesis inhibition counterscreen; 300,000 compounds, 12% hits; max response, %; in the data active means max response mostly above about 13%, no sharp cut-off; inactive means mostly below about 14%; further: read at 38.3 µM for the half of the compounds with a filed dose
# Pf growth 96h: P. falciparum growth inhibition at 96 hours; P. falciparum luciferase reporter growth, 96 h; Potency, µM (titrated, usually from 28.7 µM), hits mostly inhibitors; 320,000 compounds, 6.9% hits; AID 504834
#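 Infected RBCs, 2% Hct / 0.05% parasitemia final; luciferase-reporter P. falciparum; cpd 96 h, 37 C, 5% CO2; luciferase detection reagent; luminescence.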
# Pf growth 48h: inhibits P. falciparum growth in the first generation, 48 h; P. falciparum luciferase growth in erythrocytes, 48 h; Potency, µM (series often up to 28.7 µM), actives largely listed as inhibitors; 310,000 compounds, 5.9% hits
#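 Read-out is firefly luciferase luminescence from an integrated reporter in P. falciparum, so falling signal marks reduced parasite growth. Infected erythrocytes were at 2% hematocrit and 0.1% parasitemia (final) in Albumax-supplemented RPMI 1640.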
# A number is an active result; i = inactive; ? = inconclusive; nt = no result given; [ ] = another dose, or the depositor's remark. The list is not random: actives were taken first. Their share in the collection is about 22%. Unless noted, the call rests on the fitted dose curve; in most records, active means well fitted inhibition curve with a large enough effect; inconclusive means small, poorly fitted or top-dose-only effect, or another doubt; inactive means no such curve, though single readings can be large or run the other way.
SMILES,Shiga toxin inh,LmPK inhibitor,CHX counter,Pf growth 96h,Pf growth 48h
O=C1CCCN1CCC(=O)N1CCCC(N2CCN(c3ccccc3F)CC2)C1 (configuration not stated),i,i,i,i,i
Cc1nn(C)c(C)c1S(=O)(=O)N1CCCC(C(=O)N2CCN(c3ccc(Cl)cc3)CC2)C1 (configuration not stated),i,i,i,?,4.7µM
Cc1ccc2nc(-c3ccc4c(c3)OCCO4)cn2c1,i,14.1µM,i,i,i
C=CCn1c(SCn2nnc3ccccc3c2=O)nnc1-c1ccc(Br)cc1,i,i,i,i,i
O=C(CSc1cn(CCNC(=O)c2ccccc2)c2ccccc12)NCC1CCCO1 (configuration not stated),i,i,i,?,i
Cc1ccc(NC(=S)NCCO)c(C)c1,i,i,i,i,i
O=C(c1cc(-c2ccncc2)nc2ccccc12)N1CCN(c2ccccc2O)CC1,i,i,i,4.65µM,11.7µM
C=CCOc1ccc(/C=C2\SC(=S)N(NS(=O)(=O)c3ccccc3)C2=O)cc1,i,i,i,i,i
N=c1c(C(=O)NCC2CCCO2)cc2c(=O)n3ccccc3nc2n1C1CCCCC1 (configuration not stated),i,i,i,2.6µM,i
CC(=O)Nc1ccc(S(=O)(=O)NCCC(=O)N2CCN(C(c3ccccc3)c3ccccc3)CC2)cc1,nt,nt,nt,10µM,12µM
O=C(CSCc1ccccc1F)NCc1ccccc1,i,i,44,i,i
C/C(=N/NC(=O)c1ccc2c(c1)OCO2)c1cccc(NC(=O)C(C)(C)C)c1,i,i,i,i[5.75 µM],i
Cc1cc(N)n2ncc(-c3cccc(Br)c3)c2n1,110,i,41,i,i
O=C1C(Cc2ccccc2)NC(=S)N1Cc1ccccc1 (configuration not stated),i,i,i,i,i
COc1ccc(C(=O)NC(=S)NCc2cccnc2)cc1Br,i,i,i,i,i
COc1ccc(NC(=O)N2CCCc3ccccc32)c(OC)c1,i,i,17,i,i
COc1ccc(S(=O)(=O)NCc2ccco2)cc1-c1nnc2c3ccccc3c(C)nn12,i,i,40,?,12µM
Cc1cccc(Cn2c(=O)n(-c3ccc(CC(=O)NCc4ccco4)cc3)c(=O)c3sccc32)c1,i,i,i,?,nt
CCn1c(COc2cccc(C)c2)nnc1SCC(=O)CC(=O)Nc1ccccc1OC,i,i,i,i,?
Cc1cc(C=C2C(=O)c3ccccc3C2=O)c(C)n1-c1ccccc1,118,i,51,i,i
CN(C(=O)c1ccccn1)c1nnc(-c2cnccn2)s1,i,i,40,nt,i
Oc1ccccc1CN1CCCC(N2CCN(c3cccc(C(F)(F)F)c3)CC2)C1 (configuration not stated),nt,i,i,i,1.5µM
CCCCNC(=S)N/N=C/C1=CCC2CC1C2(C)C (configuration not stated),i,i,i,11.7µM,9.28µM
CCN1C(=O)/C(=C/N(C)c2ccccc2)OC1=S,67,i,25,i,i
Nc1nc(-c2ccc3c(c2)OCCO3)cs1,78.6,i,49.8,nt,i
SMILES,Shiga toxin inh,LmPK inhibitor,CHX counter,Pf growth 96h,Pf growth 48h
CC(CNC(=O)CCC(=O)N1CCOc2ccccc21)c1ccccc1 (configuration not stated),i,i,i,?,i
CCC1(CC)C(=O)C2=C3C1[C@H](C(=O)OC)CC(C(=O)OC)C[C@H]3[C@H]1C(=O)N(C)C(=O)[C@H]1[C@H]2C (some centres not stated),i,nt,i,nt,nt
CCc1nc(Nc2ccccc2F)c2oc3ccccc3c2n1,i,i,i,?,i
COc1ccccc1NC(=O)C1CCN(S(=O)(=O)c2ccc3c(c2)NC(=O)CO3)CC1,i,i,i,i,?
CC(C)C(NC(=O)c1ccc2c(c1)OCCO2)c1nc2ccccc2[nH]1 (configuration not stated),i,i,i,i,i
Cc1cccc(C(=O)N2CCCC(CCC(=O)N3CCN(c4ccccn4)CC3)C2)c1 (configuration not stated),i,i,i,i,i
CSc1ccc(/C=C2/C(C)=C(CC(=O)O)c3cc(F)ccc32)cc1,i,nt,i,nt,nt
CCCc1cc(C(=O)Nc2ccc(C)cc2)no1,127,i,34,i,nt
CSc1cccc(NC(=O)c2ccccn2)c1,103.2,i,37.5,i,i
N=c1ccn2c(n1)OC1C(O)C(CO)OC12 (configuration not stated),i,i,i,i,i
Cc1cc(C(=O)NCC(c2ccco2)N(C)C)no1 (configuration not stated),i,i,i,9.28µM,i
CSCCC1NC2(C(=O)Nc3c(Cl)cccc32)[C@@H]2C(=O)N(C3CCCC3)C(=O)[C@H]12 (some centres not stated),i,i,i,10µM,?
Cc1ncsc1CCOC(=O)C1C2CC3CC(C2)CC1C3 (configuration not stated),i,i,i,13µM,?
O=C(NCc1ccccc1)C(c1ccc(O)cc1)N(C(=O)Cn1nnc(-c2cccs2)n1)c1ccc2c(c1)OCCO2 (configuration not stated),i,i,i,i,12µM
CCCOP(=O)(OCCC)c1c([N+](=O)[O-])cc(C(F)(F)F)cc1[N+](=O)[O-],i,i,i,9.28µM,nt
CS(=O)(=O)c1ccccc1-c1nnc(NC(=O)c2ccc3ncsc3c2)o1,nt,nt,nt,i,i
CCN(Cc1ccncc1)C(=S)Nc1ccccc1,i,i,i,2.9µM,i
Cc1ccccc1NC(=O)CCCC(=O)c1ccccc1,i,i,i,?,?
COCCN1C=C(C(=O)OC)C(c2ccc3c(c2)OCO3)C(C(=O)OC)=C1,i,i,i,i,?
Cn1c(=N)n(CC(=O)c2ccccc2)c2ccccc21,i,i,23,i,i
O=C(COc1ccc2ccccc2c1)Nc1ccncc1,27,i,27,?,i
COc1cccc(OCCNc2ccc([N+](=O)[O-])cn2)c1,nt,nt,nt,?,i
CC/C(C)=N/N1C(=O)c2ccccc2NC1(C)CC (configuration not stated),77,i,30,i,i
COc1ccccc1NC(=O)c1ccc(CSc2ccccc2)o1,i,i,i,i,i
Cc1c(C(=O)N2CCN(C(=O)c3ccccc3)CC2)oc2ccc(F)cc12,nt,nt,nt,?,i
SMILES,Shiga toxin inh,LmPK inhibitor,CHX counter,Pf growth 96h,Pf growth 48h
O=C(O)/C=C/c1cn(-c2ccccc2)nc1-c1ccccc1,i,i,i,5.9µM,i
O=c1c(N=Nc2ccc(O)cc2)c(-c2ccccc2)[nH]n1-c1ccc([N+](=O)[O-])cc1,i,i,i,i,i
CCCCC1=CC2=C(c3ccco3)C(=O)C(C)(OC(=O)c3ccc(OC)cc3)C(=O)C2=CN1CCCCO (configuration not stated),i,i[11.5 µM],i,?,?
COc1ccc(C(=O)/C=C/Nc2ccc(S(=O)(=O)Nc3nc(C)cc(C)n3)cc2)cc1OC,i,i,16,?,i
O=C1c2ccccc2C(Nc2ccc3c(c2)OCO3)N1Cc1ccc2c(c1)OCO2 (configuration not stated),i,i,37.7,3.29µM,9.28µM
CCN1CCC(NC(=O)Nc2ccccc2C(=O)OC)CC1,i,i,i,?,i
CC(C)[C@@H]1NC(=O)c2cc([N+](=O)[O-])cc(I)c2NCC[C@@H](C(N)=O)NC(=O)[C@H](CO)NC1=O,i,i,i,i,i
CCOC(=O)c1cnc2ccc(OC)cc2c1Nc1ccc2c(c1)OCCO2,i,i,i,?,?
Cc1ccc(S(=O)(=O)c2cnc3cc(C)nn3c2N)cc1,i,i,i,5.9µM,i
NC(=O)CN1CC(c2ccccc2)CC1=O (configuration not stated),i,i,i,i,i
CCN1CCN(CCc2nc3cc(NC(=O)COc4ccc(Cl)cc4)ccc3n2C)CC1,i,i,i,6.57µM,5.22µM

# From PubChem
